# SARS PLP yeast – SARS-CoV PLP inhibition in yeast; S. cerevisiae expressing SARS-CoV PLpro, growth rescue; AID 485353; Potency, µM (top dose mostly 32.9 µM), without a hit: at the top dose activity, positive = growth rescue, actives largely listed as activators; 330,000 tested, 0.19% active; note: potency is the fitted concentration of half-maximal effect; 0% is about no effect; nearly all actives have a fitted effect of over 55% in size
# Pf growth 96h – P. falciparum growth inhibition at 96 hours; 320,000 tested, 6.9% active; P. falciparum luciferase reporter growth, 96 h; Potency, µM (doses to about 28.7 µM), for the others: at the top dose activity change, negative = inhibition, actives largely listed as inhibitors; AID 504834; active = well fitted inhibition curve with a large enough effect; inconclusive = small, poorly fitted or top-dose-only effect, or another doubt; inactive = no such curve, though single readings can be large or run the other way; note: potency is the fitted concentration of half-maximal effect; % is set by controls: 0 for no effect and ±100 for the full control effect
#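 Delayed-death screen, second-generation endpoint: infected erythrocytes, 2% hematocrit, 0.05% parasitemia final; 96 hours at 37 C, 5% CO2; luciferase detection reagent; luminescence decrease equals reduced growth.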
# Shiga toxin inh – Shiga toxin inhibition. AID 2315. Vero cells, Shiga toxin protein synthesis inhibition reporter. 290,000 tested, 9.2% active. inhibition, % at 38.7 µM; in the data active = inhibition mostly above about 28%, no sharp cut-off; inactive = mostly below about 43%; note: 0% is about no effect
# NS1 inh – blocks influenza NS1 protein function; Potency, µM (highest dose often 46.1 µM), for inactives: top-dose activity, positive = more growth; AID 2326; 270,000 tested, 0.4% active; note: potency is the fitted concentration of half-maximal effect; actives are rising curves; nearly all actives have a fitted effect of over 50% in size
#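 Growth recovery, yeast-based: influenza A NS1 expressed in S. cerevisiae causes slow growth, and suppressors are detected by OD600. The parent strain without NS1 is used as positive control.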
# Cycloheximide cs – counter-screen hit for Shiga toxin inhibitors, cycloheximide; cell reporter, cycloheximide protein synthesis inhibition counterscreen; max response, %; 300,000 tested, 12% active; AID 2314; in the data active = max response mostly above about 13%, no sharp cut-off; inactive = mostly below about 14%; note: read at 38.3 µM for the half of the compounds with a filed dose; 0% is about no effect
# Pf growth 48h – inhibits P. falciparum growth in the first generation, 48 h | P. falciparum luciferase growth in erythrocytes, 48 h | Potency, µM (highest dose often 28.7 µM), without a hit: top-dose activity change, negative = inhibition, most hits filed as inhibitors | 310,000 tested, 5.9% active; active = well fitted inhibition curve with a large enough effect; inconclusive = small, poorly fitted or top-dose-only effect, or another doubt; inactive = no such curve, though single readings can be large or run the other way; note: potency is the fitted concentration of half-maximal effect; % is set by controls: 0 for no effect and ±100 for the full control effect
#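 Luciferase-expressing parasites in RBCs, 2% Hct / 0.1% parasitemia final; RPMI 1640 + 0.5% Albumax; 37 C, 5% CO2, one generation; luminescence read-out, lower signal = inhibition.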
# Starred values were filed as active, the others as inactive; ? = inconclusive; / = not tested or not shown; + = active, no number. Shown are actives, neighbours in structure and some others; about 21% of the full set was active somewhere. Unless noted, calls come from the whole dose curve.
SMILES,SARS PLP yeast,Pf growth 96h,Shiga toxin inh,NS1 inh,Cycloheximide cs,Pf growth 48h
COc1cc(C(=O)N(C)C2CCCN(Cc3ccccc3F)C2)cc(OC)c1OC (stereo unspecified),2%,?,-8,19%,-4,-16%
OC(C#CCN1CCCC1)(c1ccccc1)c1ccccc1,-1%,9.5µM*,-5,7%,-2,?
O=C(CN1CCN(C(=O)C2CCCO2)CC1)Nc1ccc(Cl)c(Cl)c1 (stereo unspecified),3%,26%,-12,-3%,-2,-10%
O=C(Nc1ccc([N+](=O)[O-])cc1O)Nc1ccccc1Br,/,/,61*,/,36*,/
C=CCN(c1ccccc1OC)S(=O)(=O)c1cccc(C(=O)Nc2nnc(C3CC3)s2)c1,2%,9.3µM*,/,/,/,10µM*
Cc1c(OC(C)C(=O)NCc2ccccn2)ccc2c3c(c(=O)oc12)CCCC3 (stereo unspecified),?,1.7µM*,-15,-36%,6,?
CNC(=O)C1(C(F)(F)F)C/C(=C\Cc2ccccc2)CCCO1 (stereo unspecified),/,/,0,/,2,/
O=C(N/N=C/c1ccc([N+](=O)[O-])cc1)c1cccs1,0%,0%,31,1%,34*,48%
Cc1ccc(NC(=S)NC2CCN(Cc3ccccc3)CC2)cc1C,1%,?,-8,/,-1,?
Cc1cc2c(cc(C(=O)OCC(=O)NCc3ccco3)n2C)s1,-5%,-9%,44,-4%,15*,34%
Cc1c(OCC(=O)NCc2cccnc2)ccc2c3c(c(=O)oc12)CCC3,18%,-7%,-8,28%,5,-6%
Nc1ccccc1C(=O)Nc1cccc2ccccc12,-2%,111%,36*,16%,35*,150%
Cc1ccc(-n2nnnc2SCC(=O)N2CC(=O)Nc3ccccc32)cc1,-16%,/,-26,-9%,-4,?
CN1CCN(CCC(=O)N2c3ccccc3Sc3ccc(C(F)(F)F)cc32)CC1,-9%,11µM*,12,5%,10,?
CCOc1ccc(CCNC(=O)Cn2c(=O)oc3ccccc32)cc1OCC,6%,/,-5,6%,5,8.3µM*
N#Cc1nc(-c2ccccc2)oc1NCc1ccco1,-19%,29%,+,-14%,24*,8%
CC(C)(C)C(=O)CP(=O)(O)O,/,/,/,-1%,/,/
CCOc1ccc(NC(=O)Nc2ccc3c(c2)nc(C)n3C)cc1,0%,-13%,20,?,2,?
COc1cccc(CN2CC(C(=O)NCc3cnn(C)c3)CCC2=O)c1 (stereo unspecified),-10%,-5%,8,-3%,-2,3%
COc1ccccc1N(Cc1ccccc1)S(=O)(=O)c1cccc(C(=O)Nc2cccc(C)n2)c1,-13%,?,2,1%,10,9.3µM*
Cc1c(NC(=O)c2cccc(S(=O)(=O)N3CCOCC3)c2)c(=O)n(-c2ccccc2)n1C,4%,8.3µM*,-11,0%,-3,-3%
Cc1cc(C)n(-c2nc(NCC(C)O)c3c4c(sc3n2)CCCC4)n1 (stereo unspecified),-3%,?,32,-117%,16*,/
COc1ccccc1Oc1ccc2c(c1)C(=O)N(c1ccc(C)cc1)C2=O,-8%,45%,-9,-2%,1,0%
Cc1nnsc1SCCNC(=O)Nc1ccc(Cl)cc1,-2%,?,82*,-36%,24*,?
CCCS(=O)(=O)N1CCC(Cc2ccc(OC)cc2)(C(=O)OCC)CC1,-1%,1%,19,-6%,20*,9%
CC(=O)Nc1ccc(NC(=O)CNC(=O)c2cccc(C)c2)cc1,3%,37%,-9,17%,7,29%
O=C(N/N=C/c1ccc(OC(=O)c2cccs2)cc1)c1ccccn1,-5%,-30%,53*,-5%,45*,56%
COc1ccc2cc1Oc1ccc(cc1)C[C@H]1c3c(cc4c(c3Oc3cc5c(cc3OC)CCN(C)[C@@H]5C2)OCO4)CCN1C,4%,1.5µM*,3,-3%,2,1.9µM*

# Screens as filed in PubChem.
